Experimental data: ChEMBL document CHEMBL3988442, “University of Dundee, Small-Polar-MMV Screening Library” (2021)
Among all 48,000 compounds or so, about 13,000 (27%) showed an effect of 50% or more. This is one part of the list.

system: Wolbachia pipientis; test: Anti-Wolbachia Cell-Based Screen; assay type: functional; parameters: scale not given: in the data most compounds retested in dose-response had high values; conditions: 5 µM

Structure (SMILES) | Percent Effect [%]
O=C(O)C(F)(F)F.c1csc(CN2CCCn3cnc(COCC4CC4)c3C2)n1 | -1.239
Cc1cc(CN(C)C2CCCN(Cc3noc(C4CC4)n3)C2)no1 (stereo not given) | 1.987
CC(C)CN1CCOC[C@H](Oc2ccc(S(C)(=O)=O)cc2)C1 | 2.76
CCn1cc2c(n1)CN(Cc1ccoc1)CC2COCC1CC1.O=C(O)C(F)(F)F (stereo not given) | -14.5
CCCS(=O)(=O)N1CCC(n2nc(-c3cc(C)oc3C)ccc2=O)CC1 | 123.5
O=C(NCC(O)c1ccoc1)Nc1c(F)cccc1F (stereo not given) | 35.5
N#Cc1c(N2CCN(CC3CCOC3)CC2)nc2ccccn12 (stereo not given) | -4.336
Cc1ccc(S(=O)(=O)NCCCN2CCC(O)CC2)c(F)c1 | 10.81
NS(=O)(=O)c1cc(C(=O)N2CCCCC2)cs1 | 6.219
CCOCCN1CCc2cncnc2C1 | 24.85
CCOC(=O)N1CCN(c2nc(N)c3ccccc3n2)CC1.Cl | 10.93
COCCCN(Cc1cnc(-c2cccs2)nc1)C1CCN(C)CC1 | 117
CCC(CC)CN1CCC(n2cc(C3CCCC3)nn2)CC1 | 4.235
Cc1c[nH]nc1C1CCCN(C(=O)c2c(C)noc2C)C1 (stereo not given) | 107
Cc1cccc(-n2nc(CC(C)C)nc2[C@H](C)O)c1 | -4.735
Cc1cc(C[C@@H]2CCC[C@H]2NCc2cc(C)c(O)c(C)c2)on1.O=C(O)CC(O)(CC(=O)O)C(=O)O | -7.471
O=C(C1SCCc2ccccc21)N1CCC(O)CC1 (stereo not given) | -12.36
Cc1c(C(C)NC(=O)Nc2ccccc2F)cnn1C (stereo not given) | 3.461
CCNC(c1cccnc1)c1ccc(F)cc1F (stereo not given) | 101.5
CN(Cc1ccc(Br)s1)Cn1nc(-c2ccc(F)cc2)oc1=O | 11.33
CCn1ccc(-c2cc(NCCCOc3cccc(C)c3)nc(C)n2)n1 | 179.6
Cc1cc(CN2CCC(c3cc(Cc4ccccc4)n[nH]3)CC2)[nH]n1 | 25.91
COc1cc(N2CCCC(c3nccn3CCN(C)C)C2)nc(N)n1 (stereo not given) | -7.598
Cc1cc(C)c2c(N3CCN(CCN4CCOCC4)CC3)ncnc2n1 | 8.578
CCn1c(N)nc2cc(C(=O)NCCc3ccccc3C)cnc21 | -8.06
Cc1cc(C)n(C2CCCN(C(=O)c3ccc(N(C)C)nc3)C2)n1 (stereo not given) | 99.92
O=C(CN1CCN(c2ncnc3cccc(F)c23)CC1)N1CCCC1 | 6.401

Structure (SMILES) | Percent Effect [%]
CC(c1cccc(Cl)c1)N(C)CCS(=O)(=O)CCC(N)=O (stereo not given) | 6.991
CS(=O)(=O)N1C[C@H](C(=O)Nc2cccnc2)[C@@H]2CCO[C@@H]2C1.O=C(O)C(F)(F)F | -6.028
COc1c(C2CCCN2C(=O)c2ccc3[nH]cnc3c2)c(C)nn1C (stereo not given) | 128.2
Cc1noc(C)c1C(=O)N(C)C(C)c1ccc(S(C)(=O)=O)cc1 (stereo not given) | -13.22
O=C(NCc1nnc2n1CCCC2)c1ccc(C2CCCO2)s1 (stereo not given) | 101.2
Cc1ccc(CN2CCc3onc(C(=O)N4CCCC4)c3C2)o1.O=C(O)C(F)(F)F | 105.8
CC(=O)N1CC[C@@]2(O)CCCC[C@H]2[C@@H]1c1ccc2c(c1)OCO2 | 121.2
NCC1Cn2nnc(-c3cccc(F)c3)c2CO1 (stereo not given) | -2.933
CNC(=O)[C@@H](CC(C)C)N1CCC[C@H]1C(=O)N(C)Cc1cccnc1.Cl.Cl | 6.21
O=C(c1nc(-c2ccc3cc[nH]c3c2)no1)N1CCCC1 | 5.655
CCN(Cc1ccoc1)C(=O)c1cc2c(c(S(N)(=O)=O)c1)CCC2 | -33.33
Cc1nc(CNC(=O)Cn2nc(-c3ccc(F)cc3)oc2=O)cs1 | -1.04
Cc1occc1C(=O)NCC(=O)N(C)CCCOc1ccccc1 | 11.74
CCc1nc(-c2cncnc2C2CCNC2)no1 (stereo not given) | 125.4
CC(C)CN1CCCn2nc(CNC(=O)c3cccnc3O)cc2C1 | -4.035
Cc1cc(N2CCN(C(=O)c3cc(Cl)c[nH]3)CC2)nc(N)n1 | 3.543
CC1(C)CNC(=O)c2nc(-c3n[nH]c(=O)[nH]3)[nH]c2C1 | -9.314
Cc1ccc(CNC(=O)NC2CCC(O)CC2)c(N2CCCC2)c1 (stereo not given) | -1.85
Cc1ccc(OCC(O)CNC(=O)C2(c3ccc(F)cc3)CC2)cc1 (stereo not given) | -8.798
CCn1cc(CN2C[C@H]3CC[C@@H]2CN(C(=O)c2cnccn2)C3)cn1 | 6.074
O=C1CCNc2cc3c(cc2CN1Cc1ccco1)OCO3 | 103.2
Cc1cccc(-c2nc(CN(Cc3cccs3)CC3CCCO3)no2)c1 (stereo not given) | 0.4556
O=C(c1csc(-c2ncccn2)n1)N1CCN(C2CCCC2)CC1 | -8.107
COC(=O)NCCC(=O)NC(c1ccc(Cl)cc1)C(F)(F)F (stereo not given) | -2.05
O=C(C1SCCc2sccc21)N1CCN(CC(F)F)CC1 (stereo not given) | 2.68
CCn1ncnc1C(C)NC(=O)CC1CCN(C(C)C)CC1 (stereo not given) | -18.67
CC(C)N1C[C@H](O)C[C@H]1c1nc(-c2ccc(OC(F)(F)F)cc2)no1 | -2.832

Structure (SMILES) | Percent Effect [%]
CNS(=O)(=O)c1cccc(CNc2ccc(C#N)cn2)c1 | 2.285
Cc1ccc(-c2nnc(CN3CCCCC3Cn3cncn3)o2)cc1 (stereo not given) | 107.2
CN(C)C(=O)C1(Oc2ccc(Cl)cc2)CCNCC1 | -10.8
N#Cc1ccc(CN2CCN(C(=O)c3cc(C4CC4)[nH]n3)CC2)cc1 | -3.632
COc1cc(C(=O)NC(C)C)nc2c(C)cc(F)cc12 | 104.7
O=C1NCCN1C1CCCN(Cc2nnc(-c3ccc(F)cc3)o2)C1 (stereo not given) | 8.098
O=C(c1ccc2[nH]ccc2c1)N1Cc2nc(CN3CCCC3)oc2C1 | -7.855
CC(C)(C)[S+]([O-])CCNC(=O)c1cccc2ncccc12 (stereo not given) | -2.962
O=C(NCC1(O)COCCN(Cc2cccc(O)c2)C1)c1cscn1 (stereo not given) | 117.5
CN(C)CC(=O)N1CCCC1c1cncc(Oc2ccc(F)cc2)n1 (stereo not given) | 102.5
CC(=O)N1CC(=O)N(c2cnn(C)c2)CC12CCN(Cc1ccsc1)C2.O=C(O)C(F)(F)F.O=C(O)C(F)(F)F (stereo not given) | 4.027
N#Cc1ccc(N2CCC3(CC2)CC(OCc2cccnc2)CO3)cc1.O=C(O)C(F)(F)F (stereo not given) | 6.886
O=C(O)C(F)(F)F.O=C(O)C(F)(F)F.c1cc(CN2CCCn3cnc(COCC4CC4)c3C2)ccn1 | -1.984
O=C(NCCC1CCCCO1)c1cc(COc2cncc(Cl)c2)on1 (stereo not given) | -5.256
O=C(O)C(F)(F)F.O=C(c1cc[nH]n1)N1CC[C@@H]2CN(Cc3ccncc3)S(=O)(=O)[C@@H]2CC1 | -5.267
CCN1CCCC(CN2CCn3nc(CNC(=O)N(C)C)cc3C2)C1 (stereo not given) | 11.32
Cc1ccc(-c2cnc(CCC(=O)NCCN3CCOCC3)o2)cc1C | 7.661
O=C(O)c1cc(N2C[C@H](NC(=O)C3CCOCC3)[C@@H](C3CC3)C2)ccn1 | -7.348
CCn1ncnc1C(C)NC(=O)C1CCN(C(C)C)CC1 (stereo not given) | -6.672
Cc1cnccc1N1CCCN(C(=O)CCCc2cn[nH]c2)CC1 | 11.82
Cc1nn(C)c(C)c1NC(=O)CNc1cc(C(F)(F)F)ccc1F | -4.216
CN1C[C@@H](F)[C@@H](OCc2nc3ccccc3n2C)C1 | 6.816
CCN(CC)c1ccc2ccc(C(=O)N(CCOC)CCOC)cn12.O=C(O)C(F)(F)F | 4.611
CN(C)C(=O)NCc1nnc2n1CCN(Cc1cccs1)C2 | -18.34
NC(=O)C1CCN(C(=O)NCc2ccccc2Cn2ccnc2)CC1 | -2.267
COc1ccccc1CN1CCc2c(nc(-c3ccccn3)[nH]c2=O)C1 | 118.7
CC(=O)Nc1nc2c(s1)C1(CCCC1)Nc1ccccc1S2 | 63.28

Structure (SMILES) | Percent Effect [%]
CCNC(=O)CCC(=O)Nc1nc(C)c(Cc2ccc(F)cc2)s1 | -19.82
CC1CN(C(=O)Nc2cc(C(F)(F)F)c[nH]c2=O)CC(C)(C)O1 (stereo not given) | 113.6
CCN(CC)c1ccc(NS(=O)(=O)c2cncc(F)c2)cn1 | -6.269
CC1CN(C)CCN1C(=O)c1cccn1Cc1ccncc1 (stereo not given) | 17.94
Cc1cc(N(C)C)nc(C2COCCN2Cc2csc(C)n2)n1 (stereo not given) | 76.41
Cn1cnc(S(=O)(=O)NCCCN2CCOCC2)c1Cl | -0.729
Cc1ccc(Oc2c(F)cccc2OC[C@@H](N)CC(C)C)cc1 | 105.2
CC1CCc2nc(O)c(C(=O)NCCCN3CCN(C)CC3)cc2C1 (stereo not given) | -5.002
COCCN1CCO[C@@H]2CN(Cc3ccc(C)o3)C[C@@H]2C1.O=C(O)C(F)(F)F.O=C(O)C(F)(F)F | 4.147
Fc1ccc(CC2CCN(Cc3cscn3)CC2)cc1 | 6.196
Cc1nc(-c2nc(C(=O)NC3CC3)c3ccccn23)cn1C(C)C | 96.1
Cc1ccccc1CN(Cc1ccccn1)C(=O)CN(C)C(C)C | -1.429
Cn1cnc2c1C(COCc1cccnc1)N(Cc1nccs1)CC2.O=C(O)C(F)(F)F.O=C(O)C(F)(F)F.O=C(O)C(F)(F)F (stereo not given) | 0.7375
CCCn1nc2c(cc1=O)CN(Cc1nc(CCOC)no1)CC2 | 3.931
Cc1ccc(OC2(C(=O)O)CCN(C(=O)c3nc(C)oc3C)CC2)cn1 | -0.6346
CC(C)N(CC(N)=O)Cc1csc(Cc2ccccc2)n1 | -4.617
Cc1cc(C(=O)N2CCC3(CC2)C(=O)N(C)CCN3CC2CC2)c(C)o1.O=C(O)C(F)(F)F | 105.3
Cc1nnc([C@@H]2CC[C@@H]3[C@@H](CCN3C3CCOCC3)O2)o1 | -2.772
CN1C[C@H]2CN(C(=O)c3ccc4c(c3)OCO4)CCN2C1=O | 3.165
CCCS(=O)(=O)N[C@H]1CN(c2ncccc2C(N)=O)C[C@@H]1C(C)C | -5.813
O=C(CO)N1CCCC(N2CCN(c3ccccc3F)CC2)C1 (stereo not given) | 13.62
CN(C)C(C(=O)N1CC(c2ccccn2)C1)c1cccc(F)c1 (stereo not given) | 0.3934
Cl.Cl.Cn1cc(C(=O)NCc2cncc3c2CCN(c2ccccn2)C3)cn1 | 91.67
O=C(N1CCCCC1)N1CCN(CC(O)c2ccc(F)cc2)CC1 (stereo not given) | -12.83
